Assay results published in PubChem BioAssay (NCATS).
Results filed as inconclusive are left out. Values without a mark were called inactive. The source made the active and inactive calls.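 The calls were made as follows: active = compounds whose dose-response curve shows a full or clear partial loss of cell viability, called from curve shape rather than a numeric limit; inconclusive = weak partial curves or an effect only at the top dose; inactive = no dose-dependent loss of viability.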
Potency is read from the fitted curve at half-maximal effect.

Assay: Cell Viability - Hek293 (AID 427);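 also: cells exposed to compound for 40 hours at 37 °C before reading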
Conditions: qHTS
Excerpt: NIH Chemical Genomics Center [NCGC]
NIH Molecular Libraries Screening Centers Network [MLSCN]
National Institutes of Environmental Health Sciences [NIEHS]
National Toxicology Program [NTP]
We have developed a 1536-well cell-based assay for quantitative high throughput screening (qHTS) against a number of cell lines to determine in vitro cytotoxicity of small molecules. This particular assay uses the Hek 293 cell line which is derived from human embryonic kidney cells (transformed with adenovirus).
NCGC Assay Protocol Summary:
The CellTiter-Glo luminescent cell viability assay (Promega) is a homogeneous method to measure the number of viable cells in culture. The end point readout of this assay is based on quantitation of intracellular ATP, an indicator of metabolic activity, using the luciferase reaction. Luciferase catalyzes the oxidation of beetle Luciferin to oxyluciferin and light in the presence of ATP. The luminescent signal is proportional to amount of ATP present.
Using the CellTiter-Glo luminescent cell viability assay, the amount of cellular ATP was measured in the Hek293 cell line with complete culture medium following compound treatment for 40 hours. The assay was performed in opaque white Kalypsys 1536-well plates. In the screen, tamoxifen and doxorubicin were used as positive controls. Library compounds were measured for their ability to cause acute toxicity in the cell line, as reflected by a decrease in intracellular ATP levels, in a concentration-dependent manner. Data were normalized to the controls for basal activity (DMSO only) and 100% inhibition (100 uM tamoxifen). AC50 values were determined from concentration-response data modeled with the standard Hill equation.
qHTS protocol fo CellTiter Glo Hek 293 cellular assay
[Step] [Parameter] [Value] [Description]
2. Time; 5 hr; 37 °C incubation
4. Controls; 23 nL; Tamoxifen 0.34 uM to 100 uM & Doxorubicin 0.02 nM to 100 uM
5. Time; 40 hr; 37 °C incubation
6. Reagent; 5 uL; CellTiter Glo reagent
7. Time; 20 min; Room Temperature
8. Detection; Luminescence; Viewlux plate reader
Keywords: cell viability, cytotoxicity, Hek293 cell line, luminescence, NTPHTS, NTPHTS_NCGC, NIEHS, EPA, DSSTox, MLSMR, MLSCN, NIH Roadmap, qHTS, NCGC
In the case of `C=C[C@H]1CN2CC[C@H]1C[C@@H]2[C@@H](O)c1ccnc2ccc(OC)cc12`, the Potency was over 92 µM.
In the case of `CCCCC(CC)COC(=O)c1ccc(N(C)C)cc1` (stereo not drawn), the Potency was over 92 µM.
Molecule `CCOc1ccc(NC(C)=O)cc1` has a Potency of over 92 µM.
`COc1cc([C@H]2Oc3cc([C@H]4Oc5cc(O)cc(O)c5C(=O)[C@@H]4O)ccc3O[C@@H]2CO)ccc1O` gave a Potency of over 92 µM.
With `COc1ccc(C(=O)c2ccccc2)c(O)c1` the Potency was over 92 µM.
In the case of `CCCN(CCC)S(=O)(=O)c1ccc(C(=O)O)cc1`, the Potency was over 92 µM.
Molecule `OC[C@H]1O[C@@H]2O[C@H]3[C@H](O)[C@@H](O)[C@@H](O[C@H]4[C@H](O)[C@@H](O)[C@@H](O[C@H]5[C@H](O)[C@@H](O)[C@@H](O[C@H]6[C@H](O)[C@@H](O)[C@@H](O[C@H]7[C@H](O)[C@@H](O)[C@@H](O[C@H]8[C@H](O)[C@@H](O)[C@@H](O[C@H]1[C@H](O)[C@H]2O)O[C@@H]8CO)O[C@@H]7CO)O[C@@H]6CO)O[C@@H]5CO)O[C@@H]4CO)O[C@@H]3CO` has a Potency of over 92 µM.
With `Oc1ccc(Cl)cc1Cc1cc(Cl)ccc1O` the Potency was 37.4 µM (active).
With `COc1ccc(C(Cl)=C(c2ccc(OC)cc2)c2ccc(OC)cc2)cc1` the Potency was over 92 µM.
In the case of `CCOc1ccccc1C(N)=O`, the Potency was over 92 µM.
For `C/C=C/c1ccc(O)c(OC)c1`, the Potency was over 92 µM.
For `NC(=O)c1ccccc1O`, the Potency was over 92 µM.
`O=C(O)c1ccc(S(=O)(=O)N(Cl)Cl)cc1` gave a Potency of over 92 µM.
